The experiment in a line: chemical genetic growth profiling, strain panel (AID 1159580).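 Further: tested at 20 µM; growth read once vehicle control cultures reached saturation at 30 °C; 1 = growth at the plate median or of vehicle wells; lower values mean less growth of the strain.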 The following applies: S. cerevisiae deletion strains, growth OD.

This is an account of results in PubChem BioAssay AID1159580 (chemical genetic matrix, 2015).

Each structure is given as a SMILES string. In all, about 5,500 compounds went through this assay and about 2,000 (36%) were called active. Another 18% or so got no clear call; they are omitted. This is one part of the list. A number with no mark means an inactive call. No stated cut-off is given here; in the data, active means normalized growth mostly below about 0.91 (no sharp cut-off); inconclusive means no clear call, values can overlap the other calls; inactive means mostly above about 0.92.

`C=C1C(=O)O[C@@H]2[C@H]3O[C@]3(C)CCC=C(C)CC[C@@H]12`: the normalized growth is, setting by setting: (locus YAL040C, strain CLN3, active compounds read low) 0.966; (locus YCL061C, strain MRC1 (second series), active compounds read low) 0.96; (locus YDR363W, strain ESC2, active compounds read low) 0.969; (locus YER002W, strain NOP16, active compounds read low) 0.981; (locus YGR229C, strain SMI1, active compounds read low) 0.822 (active); (locus YJR075W, strain HOC1, active compounds read low) 0.906 (active). The normalized growth is, setting by setting: (locus YMR307W, strain GAS1, active compounds read low) 0.766 (active); (locus YNL175C, strain NOP13, active compounds read low) 0.956; (locus YNL197C, strain WHI3, active compounds read low) 0.95; (locus YNL224C, strain SQS1, active compounds read low) 0.967; (locus YNL322C, strain KRE1, active compounds read low) 0.945; (locus YOR083W, strain WHI5 (second series), active compounds read low) 0.972. For the same molecule, the normalized growth (locus YPL055C, strain LGE1, active compounds read low) was 0.945.
